From PubChem BioAssay (NCI)
Compounds without any hit were thinned out: in the full panel of roughly 83,000, 20% have a hit.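 Compound tested at a single concentration for 48 hours in 96-well plates; a percent growth value below 10 was scored as active.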 Calls of active or inactive are those of the source.

These compounds were tested on MDA-MB-468 breast (assay: NCI-60 one-dose screen, 48 h (100 = growth as untreated, 0 = no growth, -100 = all killed)). Settings: 10 µM unless noted.

| SMILES | growth |
| --- | --- |
| O=c1c2sc3ncc(Cl)cc3c2nnn1-c1cccc(Cl)c1 | 97.3% (inactive) |
| O=C1c2ccccc2OC=C(c2ccccc2)N1CCCCN1CCCCC1 | -6.27% (active) |
| Fc1cccc(F)c1C#Cc1ccc2cccnc2c1 | 36.5% (inactive) |
| CC(C)N(CCOc1cccc(-c2nc3sccn3c2-c2ccnc(S(C)(=O)=O)n2)c1)C(C)C | -2.25% (active) |
| O=C(Nc1cccc(-n2cc(-c3ccncc3)c(-c3ccc(Cl)c(O)c3)n2)c1)c1ccc(N2CCOCC2)c(C(F)(F)F)c1 | 66% (inactive) |
| CN1CCN(Cc2ccc(NC(=O)c3cc(C#Cc4cnc(N)c5ncccc45)n(C)n3)cc2C(F)(F)F)CC1 | 104% (inactive) |
| CNC(=O)c1c(C)oc2cc(Oc3ncnc4cc(OC)c(OC)cc34)ccc12 | 106% (inactive) |
| OC1CCN(CCCOc2c3ccccc3nc3c2oc2ccc(Cl)cc23)CC1 | -8.36% (active) |
| NC(=O)c1cccc(-c2cc(C(N)=O)ccc2Cl)c1 | 53.4% (inactive) |
| Cn1cc(-c2csc(-c3cn(CCN)c4ccc(Br)cc34)n2)c2cccnc21 | 28.6% (inactive) |
| COC(=O)/C(CCC=C(C)C)=C1\[C@@H](OC(C)=O)C[C@@]2(C)[C@H]1C[C@@H](O)[C@H]1[C@@]3(C)CC[C@H](NCCN)[C@@H](C)[C@@H]3CC[C@@]12C | 58.6% (inactive) |
| c1cc(OCCN2CCCC2)ccc1CNc1ccc2nc(CCC3CCCCC3)[nH]c2c1 | 43.6% (inactive) |
| c1ccc(N2N=C(c3cccc(Nc4ccncc4)c3)CC2c2ccc3c(c2)OCO3)cc1 (stereo not given) | 15.1% (inactive) |
| C=C(C)[C@@H]1CC[C@]2(C)[C@H](CC[C@@H]3[C@@H]([C@@](C)(O)CCC=C(C)C)CC[C@]32C)[C@@]1(C)CCC(=O)N1CCN(C)CC1 | -82.2% [100 µM] (active) |
| Cc1nc2sc(C(=O)Nc3cccc(Cl)c3)c(N)c2cc1C(O)c1ccccc1 (stereo not given) | 15.3% (inactive) |
| O=c1nc2sc3nc4ccccc4cc3cc-2s1 | 124% (inactive) |
| C=C(C)[C@@H]1CC[C@]2(C(=O)OCCOCCOCC[P+](c3ccccc3)(c3ccccc3)c3ccccc3)CC[C@]3(C)[C@H](CC[C@@H]4[C@@]5(C)CC[C@H](OC(=O)C(Cl)Cl)C(C)(C)[C@@H]5CC[C@]43C)[C@@H]12 | -53.7% (active) |
| COc1ccc2nc(NC(=O)CN3CCn4c(nnc4C(F)(F)F)C3)sc2c1 | 84.5% (inactive) |
| CC(C)(O)c1cncc(-c2ccc3ncc(C#N)c(N4CCc5cc(F)c(Cl)cc54)c3c2)c1 | 10.2% (inactive) |
| O=C1OCC2=C1C(c1cccc(Br)c1)c1cc3c(cc1N2CCO)CCC3 (stereo not given) | -3.99% (active) |

| SMILES | growth |
| --- | --- |
| CC12CCC3C(CCC4CC(=O)/C(=C\O)CC43C)C1CCC(=O)O2 (stereo not given) | 108% (inactive) |
| O=C1/C(=C/c2cccc([N+](=O)[O-])c2)COc2ccc(O)cc21 | 36.9% (inactive) |
| c1ccc2c(-c3nc(N4CCOCC4)c4c5c(sc4n3)CCCCCC5)cccc2c1 | 95.1% (inactive) |
| CCN(CC)CC(O)c1cc(-c2ccc(Cl)cc2)nc2cc(Cl)ccc12 (stereo not given) | -76.9% (active) |
| O=C(C[n+]1ccccc1)c1ccc2ccccc2c1 | 88.1% (inactive) |
| Nc1c(C(=O)Nc2ccccc2)sc2nc3c(cc12)CCCCC3 | -9.1% (active) |
| Cc1ccc(-c2ccc(/C=C(\C#N)c3nc(-c4ccco4)cs3)o2)cc1 | -45.8% (active) |
| N#Cc1nc(-c2cccc(Br)c2)cc(-c2ccc(Nc3nc(N4CCCCC4)nc(N4CCCCC4)n3)cc2)c1N | -26.3% (active) |
| Oc1ccc(CSc2nnc(-c3ccccc3)n2-c2ccccc2)c2cccnc12 | -2.77% (active) |
| COc1ccc(C(=O)NNc2nc(Cl)nc(N3CCN(C(c4ccccc4)c4ccccc4)CC3)n2)cc1 | -31.9% (active) |
| COc1ccccc1Nc1nnc(-c2ccc(Cl)cc2)o1 | 14% (inactive) |
| O=C(O)C1CCC(=O)N1C(=O)OCc1ccccc1 (stereo not given) | 106% (inactive) |
| CC/C(=C\c1ccc(N(C)C)cc1)c1ccncc1 | -12.7% (active) |
| COc1cc(C(=O)Nc2cc3c(cc2Oc2cc(C)cc(C)c2)C(=O)N(C)[C@@H](CC(=O)N(C)O)C(=O)N3)c(Br)c(OC)c1OC | -41.6% (active) |
| CCOC(=O)c1c(C(F)(F)F)n([O-])c2ccc(OC)cc2[n+]1=O | -22.2% (active) |
| Cc1ccc(NC(=O)c2nc(S(C)(=O)=O)oc2-c2ccc(F)cc2)cc1Nc1ccc2ncn(C)c(=O)c2c1 | 16.8% (inactive) |
| CCN(CC)CCCOc1ccc2ncnc(Nc3ccc(Oc4cccc(C(F)(F)F)c4)c(Cl)c3)c2c1 | -64.7% (active) |
| c1cc2ccc3cc2cc1CNCCN1CCNCc2ccc4ccc(cc4c2)CNCCN(CCNC3)CCNCc2ccc3ccc(cc3c2)CNCC1 | -45.2% (active) |
| Cc1ccc(S(=O)(=O)N(CC[C@@H]2C[C@H]2c2cc3ccccc3o2)C(=O)NC2CCCCC2)cc1 | 95.3% (inactive) |
| CC(C)(C)CC(C)(C)Nc1c(-c2ccc3c(c2)OCO3)nc2cnccn12 | 95.2% (inactive) |
